Experimental data published in PubChem BioAssay AID1159580 (chemical genetic matrix, 2015).
Several values for one entry are separate records, joined by “and”; a condition that tells them apart may be missing. Identical values can stand only once. Screen size: about 5,500 compounds; about 2,000 (36%) were called active. Inconclusive results (about 18%) are left out. Rule as the data show it: active = normalized growth mostly below about 0.91 (no sharp cut-off); inconclusive = no clear call, values can overlap the other calls; inactive = mostly above about 0.92. The list shows a part of the results.

Assay: chemical genetic growth profiling, strain panel (AID 1159580);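 also: tested at 20 µM; growth read once vehicle control cultures reached saturation at 30 °C; 1 = growth at the plate median or of vehicle wells; lower values mean less growth of the strain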
Conditions: S. cerevisiae deletion strains, growth OD

Measured: normalized growth

O=c1[nH]cnc2c1ncn2C1O[C@H](CO)[C@@H](O)[C@H]1O (stereo partly drawn)
inactive: locus YAL013W, strain DEP1, active compounds read low 1.01 | locus YAL021C, strain ccr4, active compounds read low 0.989 | locus YAL026C, strain drs2, active compounds read low 1 | locus YAL030W, strain snc1, active compounds read low 0.989 | locus YBL061C, strain skt5, active compounds read low 0.995 | locus YBR009C, strain hhf1, active compounds read low 1.02 | locus YBR021W, strain FUR4, active compounds read low 1 | locus YBR023C, strain chs3, active compounds read low 0.998 | locus YBR171W, strain sec66, active compounds read low 0.978 | locus YBR229C, strain ROT2, active compounds read low 1 | locus YBR231C, strain swc5, active compounds read low 0.974 | locus YBR279W, strain paf1, active compounds read low 0.986 | locus YCL011C, strain gbp2, active compounds read low 1 | locus YCL016C, strain dcc1, active compounds read low 1 | locus YCL029C, strain bik1, active compounds read low 1.03 | locus YCL069W, strain vba3, active compounds read low 0.995 | locus YCR088W, strain abp1, active compounds read low 0.981 | locus YDL005C, strain med2, active compounds read low 0.987 | locus YDL035C, strain GPR1, active compounds read low 1.01 | locus YDL040C, strain nat1, active compounds read low 0.986 | locus YDL074C, strain BRE1, active compounds read low 1.01 | locus YDL101C, strain DUN1, active compounds read low 1.01 | locus YDL134C, strain PPH21, active compounds read low 1 | locus YDL185W, strain tfp1, active compounds read low 1.04 | locus YDL192W, strain arf1, active compounds read low 1.05 | locus YDR001C, strain nth1, active compounds read low 0.986 | locus YDR069C, strain doa4, active compounds read low 0.975 | locus YDR101C, strain arx1, active compounds read low 1.05 | locus YDR137W, strain rgp1, active compounds read low 1.01 | locus YDR159W, strain sac3, active compounds read low 0.968 | locus YDR162C, strain NBP2, active compounds read low 1.01 | locus YDR195W, strain ref2 0.958 | locus YDR297W, strain sur2, active compounds read low 0.993 | locus YDR318W, strain mcm21, active compounds read low 1.01 | locus YDR334W, strain swr1, active compounds read low 0.974 | locus YDR335W, strain msn5, active compounds read low 0.997 | locus YDR388W, active compounds read low 1.03 | locus YDR392W, strain spt3, active compounds read low 0.907 | locus YDR502C, strain sam2, active compounds read low 1.02 | locus YEL003W, strain gim4, active compounds read low 0.991 | locus YEL037C, strain rad23, active compounds read low 0.987 | locus YEL061C, strain CIN8 (second series), active compounds read low 0.989 | locus YEL061C, strain CIN8, active compounds read low 1 | locus YER015W, strain faa2, active compounds read low 0.982 | locus YER016W, strain bim1, active compounds read low 0.989 | locus YER110C, active compounds read low 1.03 | locus YER111C, strain swi4, active compounds read low 0.996 | locus YER155C, strain BEM2 (second series), active compounds read low 0.939 | locus YER155C, strain BEM2, active compounds read low 1.01 | locus YER167W, strain BCK2, active compounds read low 1 | locus YFR010W, strain ubp6, active compounds read low 0.983 | locus YGL078C, strain dbp3, active compounds read low 1.02 | locus YGL086W, strain mad1, active compounds read low 1.01 | locus YGL167C, strain pmr1, active compounds read low 0.978 | locus YGL173C, strain kem1, active compounds read low 0.988 | locus YGL227W, strain vid30, active compounds read low 0.98 | locus YGL240W, strain doc1, active compounds read low 1 | locus YGL248W, strain PDE1, active compounds read low 1.01 | locus YGL253W, strain hxk2, active compounds read low 0.988 | locus YGR135W, strain pre9, active compounds read low 0.998 | locus YGR252W, strain gcn5, active compounds read low 0.981 | locus YHR013C, strain ard1, active compounds read low 0.969 | locus YHR027C, strain rpn1, active compounds read low 0.997 | locus YHR030C, strain SLT2, active compounds read low 1 and 0.966 | locus YHR079C, strain IRE1 (second series), active compounds read low 1.03 | locus YHR079C, strain IRE1, active compounds read low 0.978 | locus YHR094C, strain hxt1, active compounds read low 1.02 | locus YHR129C, strain ARP1, active compounds read low 1 | locus YHR142W, strain chs7, active compounds read low 1.02 | locus YHR200W, strain rpn10, active compounds read low 1.03 | locus YIL066C, strain RNR3, active compounds read low 1.01 | locus YIL073C, strain SPO22, active compounds read low 1.12 | locus YIL125W, strain kgd1, active compounds read low 1.02 | locus YIR030C, strain dcg1, active compounds read low 1.04 | locus YJL092W, strain hpr5, active compounds read low 0.998 | locus YJL095W, strain BCK1 (second series), active compounds read low 0.987 | locus YJL095W, strain BCK1, active compounds read low 1.02 and 0.981 | locus YJL115W, strain asf1, active compounds read low 0.987 | locus YJL129C, strain trk1, active compounds read low 0.994 | locus YJL134W, strain LCB3, active compounds read low 1 | locus YJL154C, strain vps35, active compounds read low 0.982 | locus YJL164C, strain tpk1, active compounds read low 1.02 | locus YJL166W, strain qcr8, active compounds read low 1.01 | locus YJL168C, strain set2, active compounds read low 1.01 | locus YJL187C, strain SWE1 (second series), active compounds read low 1 | locus YJL187C, strain SWE1, active compounds read low 0.991 | locus YJR043C, strain POL32, active compounds read low 1.01 | locus YJR066W, strain TOR1, active compounds read low 0.925
